Bioassay records deposited in PubChem by several laboratories.
ROMK primary – human ROMK K+ channel modulation, primary screen; P48048; Tet-inducible ROMK, thallium flux fluorescence; actives lie on both sides; B-score at 10 µM; hit rate 2% among 130,000;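 active means signal ratio slope over the read window, or its plate-corrected B-score, at least 3 SD from the plate mean, either direction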;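 further: B-score of the F/F0 ratio slope over 7 to 12 s after thallium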
Target sequence (P48048 whole entry, looked up): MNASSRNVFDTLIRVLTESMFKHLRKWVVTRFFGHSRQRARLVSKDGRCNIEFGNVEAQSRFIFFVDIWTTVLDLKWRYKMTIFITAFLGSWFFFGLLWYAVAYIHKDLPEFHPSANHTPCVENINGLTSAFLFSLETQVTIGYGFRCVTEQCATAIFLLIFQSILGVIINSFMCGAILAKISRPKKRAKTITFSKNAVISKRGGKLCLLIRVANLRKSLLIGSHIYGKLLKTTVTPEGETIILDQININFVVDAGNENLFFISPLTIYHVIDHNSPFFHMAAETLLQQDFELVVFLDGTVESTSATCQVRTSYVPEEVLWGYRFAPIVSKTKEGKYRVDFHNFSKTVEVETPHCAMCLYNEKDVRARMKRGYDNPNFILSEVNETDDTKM
sdo1 growth – compounds rescuing growth of sdo1-depleted yeast, bone marrow failure model; hit rate 0.21% among 140,000; S. cerevisiae sdo1-depleted JHY4D growth rescue, OD600 30 h; active compounds read high; pdr5 snq2 efflux-pump mutant strain; z-score at 10 µM;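 active means z-score above 3 at both the 24 hr and the 30 hr optical density reads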;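 further: z-score against mean and SD of all compound wells on the same plate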
Measles CPE – protection of cells from measles virus; protection (pct of control), % at 4 µM; hit rate 1.5% among 140,000; Measles virus-infected cells, CPE protection, absorbance; in the data active means protection mostly above about 24%, no sharp cut-off; inactive means mostly below about 26%
INS promoter inh – TRM-6 insulin promoter activity inhibition | AID 1273 | inhibition, % at 2 µM | TRM-6 cells (human fetal islet line), insulin promoter-eGFP reporter, imaging; reporter expression induced with tamoxifen | hit rate 0.9% among 130,000;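 active means inhibition above the mean plus 3 SD, with well images judged a real hit on visual review, cut at about 60% in these data, passing the limit was not always enough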
SDO1 rescue DR – SDO1-depleted yeast growth rescue confirmation | shares compounds with sdo1 growth | S. cerevisiae JHY4D (SDO1-depleted) growth rescue, OD600, 30 h; active compounds read high; efflux-deficient strain, SNQ2 and PDR5 mutated | OD recovery (no concentration beside the values) | hit rate 44% among 440 | AID 949;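 active means yeast growth recovered at 30 hours, either rising with dose fitted slope above 0.001 or with average optical density gain above 0.07, some results past the limit were not filed as active; inactive means growth falling with dose or no effect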;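 further: gain in OD600 from 0 h to 30 h averaged across all seven doses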
Starred values were filed as active, the others as inactive; x = no result shown; ! = not confirmed by another sample. Sampled rows, rich in hits. Any-hit rate of the full collection: about 3%.

SMILES | ROMK primary | sdo1 growth | Measles CPE | INS promoter inh | others
Cc1c(C#N)c2ncn(CCCN(C)C)c(=O)c2n1-c1ccccc1 | -0.33 | 3.6* | 0 | 7 | SDO1 rescue DR=0.1*
COc1ccc(-c2c3c(=O)n(C)c(=O)n(C)c3cn2Cc2ccccn2)cc1 | 0.71 | 1.1 | 12 | 7
CC(C)CCC(CC(C)O)c1n[nH]c(=S)n1-c1ccccc1 (configuration not stated) | -0.048 | 0.73 | 24 | x
N#Cc1cc([N+](=O)[O-])cnc1Nc1ccccc1 | 1.1 | 1 | 18 | -34
C=CC[C@@H]1Cc2c(Br)ccc(Br)c2[C@@H](CC=C)N1 | -1 | 6.5* | 10 | -33 | SDO1 rescue DR=0.1*
CC(C)OC(=O)CSc1nnc(-c2ccccc2)n1N | x | 6.7* | 0 | 69 | SDO1 rescue DR=0.044
O=C(COC(=O)c1cccs1)NCc1ccc2c(c1)OCO2 | x | 0.23 | 97* | x
O=[N+]([O-])c1cc(S(=O)(=O)N2CCCC2)ccc1N/N=C/c1ccncc1 | -0.67 | 0.23 | 10 | 17 | SDO1 rescue DR=0.053
Cc1ccc(N(CCC(=O)Nc2nnc(C3CC3)s2)S(=O)(=O)c2ccccc2)cc1 | 2.2 | -0.81 | 8 | -42
Cc1ccc(-c2n[nH]c(=S)n2/N=C/c2c(C)[nH]n(-c3ccccc3)c2=O)cc1 | 1.6 | x | x | 35
COc1ccc(-n2c(-c3ccc(Cl)cc3)c[n+]3c2CCc2ccccc2-3)cc1 | -2.6 | x | x | 57
CC(=O)SC(C)CC(=O)NCc1ccccc1 (configuration not stated) | 0.53 | -0.13 | 2 | 39
O=[N+]([O-])c1ccc(N2CCN(CCO)CC2)cc1Sc1nc2ccccc2[nH]1 | 0.47 | 2.4 | 9 | -58
COc1ccc(C(=O)N2CCCC(C(=O)N3CCCCCC3)C2)cc1 (configuration not stated) | 0.91 | 4.2* | 22 | -28 | SDO1 rescue DR=0.064
COC(=O)c1ccc2[nH]c(C)cc(=O)c2c1 | -0.0075 | 6* | 11 | x | SDO1 rescue DR=0.039
c1ccc2c(-n3cccn3)cccc2c1 | x | 0.35 | 39* | 55
N=c1c2c3c(sc2ncn1CCN1CCOCC1)CCCCC3 | 0.39 | 11* | 31 | 64 | SDO1 rescue DR=0.042
O=c1c2c3c(sc2[nH]c(=S)n1Cc1ccco1)CCC3 | -5.5* | x | x | x
O=C(CSc1nnnn1-c1ccccc1)Nc1nc(-c2ccccc2)ns1 | -0.13 | 2 | 5 | 0 | SDO1 rescue DR=0.071*
COc1ccccc1CNC(=O)c1ccccc1N | x | 0.52 | 37* | -10
O=C(c1ccco1)N1CCN(C(=O)C2CCCc3c2[nH]c2ccc(Cl)cc32)CC1 (configuration not stated) | 0.09 | -1.3 | 82* | 21
COc1c(/C=N/Nc2ccc([N+](=O)[O-])cc2[N+](=O)[O-])c(C)nn1-c1ccccc1 | x | 2.8 | 3 | 18 | SDO1 rescue DR=0.04
COC(Cc1n[nH]c(=S)n1-c1ccc(Cl)cc1)OC | x | 0.06 | 19 | -11
COc1cccc(NC(=S)NNC(=O)c2c([N+](=O)[O-])c(C)nn2C)c1 | x | 1.5 | x | -22
CCN(CC)c1ccc(C=C2C(=O)OC3(CCCCC3)OC2=O)cc1 | -0.24 | x | x | -44
SMILES | ROMK primary | sdo1 growth | Measles CPE | INS promoter inh | others
Cc1ccc(C(=O)CSc2nnc(C)s2)cc1 | 0.012 | 0.69 | 1 | 7
COC(=O)Cn1cc(/C=N/NC(=O)c2ccc(C#N)cc2F)c2ccccc21 | x | 4* | 6 | x | SDO1 rescue DR=0.069
COC(=O)c1sccc1NC(=O)c1ccc(OC)c(OC)c1 | 0.66 | 1.4 | 20 | -17 | SDO1 rescue DR=0.047
NC(=O)c1sc2nc(-c3cccnc3)ccc2c1N | -0.93 | x | x | x
Nc1c(N2CCOCC2)cc(Cl)c2nonc12 | x | 6* | 4 | x | SDO1 rescue DR=0.031
Cc1ccc(C)n1CCN1CCN(C(=O)c2ccco2)CC1 | x | 3*! | 4 | x | SDO1 rescue DR=0.052
CCOC(=O)c1oc2ccccc2c1NC(=O)c1cccc(OC)c1OC | x | -0.23 | 3 | -120 | SDO1 rescue DR=0.095*
COc1ccc(OCCCC(=O)NC(C)c2ccccc2)cc1 (configuration not stated) | x | -1.3 | 10 | 27
O=C(CN1C(=O)NC2(CCCCC2)C1=O)N1CCc2ccccc2C1 | 0.64 | x | x | x
COc1ccc(-c2cc(C(=O)NCCc3ccccc3)no2)cc1OC | x | -1.3 | 4 | 23
CC(=O)N1c2ccccc2NC2=C(C(=O)CC(C)(C)C2)C1c1cccn1C (configuration not stated) | 1.3 | x | x | 23
CCCCCCCCNC(=O)c1cnccn1 | -1.3 | 9.4* | 2 | x | SDO1 rescue DR=0.053
O=C(NCc1cccnc1)c1cccs1 | -0.015 | x | x | x
COc1ccc(C(C2C(=O)CC(C)(C)CC2=O)C2C(=O)CC(C)(C)CC2=O)cc1COCC(F)(F)F | 0.03 | 14* | 13 | 46 | SDO1 rescue DR=0.082*
C=CCNC(=O)c1ccccc1NC(=O)c1ccc(Cl)c(S(=O)(=O)Nc2ccccc2)c1 | x | 0.07 | 3 | x
COc1cccc(NC(=S)NNC(=O)C(C)n2nc(C)c([N+](=O)[O-])c2C)c1 (configuration not stated) | 0.54 | 4* | 3 | x | SDO1 rescue DR=0.063
c1nnc(NC2=NCCCCC2)s1 | -0.48 | 0.71 | 0 | 11
O=C(NCc1cccs1)c1nc2ncccn2n1 | x | 3* | 3 | 41 | SDO1 rescue DR=0.032
O=C(NNC1=Nc2cccc3cccc1c23)c1ccccc1Cl | x | -0.02 | 6 | x
CN(C)CCCNC(=O)C1CCNCC1 | x | 3.1* | 10 | -16 | SDO1 rescue DR=0.1*
CC1(C)Cc2c(sc3ncnc(N)c23)CO1 | 0.063 | 0.53 | 2 | 83*
CC(=O)c1cccc(NC(=O)C23CC4CC(C2)CC(n2cncn2)(C4)C3)c1 | -0.059 | 0.03 | 4 | 14
Cc1ccc(C(=O)N(Cc2ccc3c(c2)OCO3)Cc2nc3ccccc3c(=O)[nH]2)cc1 | 0.073 | 8.5* | 4 | 12 | SDO1 rescue DR=0.091*
CC(NC(=O)C1CCCCC1)C(=O)NC1=NCCS1 (configuration not stated) | x | 1.3 | 12 | -18
COc1ccc(NC(=O)CSc2ccc3c4c(cccc24)C(=O)c2ccccc2-3)cc1 | x | 0.61 | 1 | -111
SMILES | ROMK primary | sdo1 growth | Measles CPE | INS promoter inh | others
O=C(NCCCN1CCN(CCCNC(=O)c2cccc([N+](=O)[O-])c2)CC1)c1cccc([N+](=O)[O-])c1 | x | 11* | 7 | -28 | SDO1 rescue DR=0.055
CN(Cc1nc2ccccc2n1C)S(=O)(=O)c1ccc(F)cc1 | x | 0.19 | 13 | 93*
Cc1cc(/C=C2/NC(=O)NC2=O)c(C)n1-c1ccc(N2CCOCC2)cc1 | 1.2 | x | x | x
CN(C)c1ccc(/C=C2\SC(=S)N(Nc3ncc(C(F)(F)F)cc3Cl)C2=O)cc1 | x | 0.04 | 2 | -63
COC(=O)[C@H](CC(C)C)NC(=O)Nc1cccc(Br)c1 | x | 0.2 | 9 | -7
CCOC(=O)c1sc(NC(=O)C(C)Sc2nc(N)cc(=O)[nH]2)nc1C (configuration not stated) | 0.033 | x | x | -17
O=C(Nc1ccc(S(=O)(=O)NCc2cccnc2)cc1)c1ccco1 | x | 1.8 | 20 | x | SDO1 rescue DR=0.023
O=C(CN1C(=O)COc2ccccc21)NCCCN1CCN(Cc2ccccc2)CC1 | 0.31 | 0.64 | 7 | -5
CCN(C(=O)c1ccco1)c1nnc(-c2ccc(OC)cc2)s1 | 0.0019 | -0.51 | 11 | 0
